In PubChem BioAssay AID1645883 (National Center for Advancing Translational Sciences (NCATS), 2021):
Several values for one entry are separate records, joined by “and”; a condition that tells them apart may be missing. Identical values can stand only once. Among all 16,000 compounds or so, about 160 (1%) were called active. Inconclusive results (about 8%) are left out. The sample holds actives, similar compounds and a random draw of the others, so the mix is not that of the screen. The call rests on the fitted dose curve; in most records, active means well fitted activation curve with a large enough effect; inconclusive means small, poorly fitted or top-dose-only effect; inactive means no such curve, though single readings can be large or run the other way.

These molecules were tested against Rap guanine nucleotide exchange factor 3 (Homo sapiens) (UniProt O95398) (assay: Validation qHTS for agonist of cAMP-regulated guanine nucleotide exchange factor 3 (EPAC1)). Conditions: EPAC1 Rap1b BODIPY-GDP exchange, fluorescence; max response: active compounds read high, percent of cAMP control response.
Description: Assay Provider (PI): Xiaodong Cheng Ph.D.
The University of Texas Medical Branch, […], TX
In multi-cellular eukaryotic organisms, the effects of cAMP are transduced by two ubiquitously-expressed intracellular cAMP receptors, the classic protein kinase A/cAMP-dependent protein kinase (PKA/cAPK) and the more recently discovered exchange protein directly activated by cAMP/cAMP-regulated guanine nucleotide exchange factor (EPAC/cAMP-GEF). Both PKA and EPAC are ubiquitously expressed in all tissues, and an increase in intracellular cAMP levels will lead to the activation of both PKA and EPAC. Therefore, careful dissections of the individual role and relative contribution of EPAC and PKA within the overall cAMP signaling in various model systems are critical for further elucidating the mechanism of cAMP signaling. To date no EPAC-specific antagonists and agonist, as well as isoform-specific agonists have been reported, and developing EPAC-specific pharmacological probes to determine the physiological functions that EPAC play in the overall cAMP-mediated signaling remains a major challenge within the research field. Furthermore, identified regulators of EPAC may lead to new mechanism-based therapeutic strategies specifically targeting the EPAC / cAMP-signaling components as EPAC has been implicated to play important roles in major human pathological conditions such as diabetes, heart disease, and cancer.
This qHTS will be used to screen the Molecular Libraries Small Molecule Repository (MLSMR) as a concentration-titration series using the NCGC unique quantitative screening (qHTS) platform to find activators for EPAC1. In addition, this assay will also be used as a counterscreen for the EPAC2 qHTS. This fluorescent based assay is developed and validated for EPAC1 that measures exchange using EPAC effector Rap1 complex with BODIPY-GDP, a GDP analog with a tethered fluorophores. Activators are identified by monitoring the change in fluorescence signal as the exchanged free BODIPY-GDP has a reduced fluorescence compared to Rap1-bound BODIPY-GDP. Increase in signal (activation) is the desired outcome for the EPAC1 agonist while no activity in this assay is desired for the EPAC2 agonist counterscreen.
[1] de Rooij, J., Zwartkruis, F. J., Verheijen, M. H., Cool, R. H., Nijman, S. M., Wittinghofer, A., and Bos, J.L. (1998) Nature 396, 474-477.
Briefly, three uL of reagents (100 nM EPAC1, 250 nM RAP1B-BODIPY-GDP, 50 uM GDP) were dispensed into a 1536-well Greiner black solid-bottom medium binding assay plate. Controls and test compounds (23 nL) were transferred to the plate via a Kalypsys pin tool equipped with a 1536-pin array. The plates were centrifuged at 1,000 rpm for 15 seconds followed by 5 minute incubation at room temperature. The assay plates were read at 5 minute intervals for 30 minutes in the ViewLux plate reader using 480nm excitation and 540nm emission filters. The results were normalized to the agonist positive control of 6.5 mM cAMP.
Further: nearly all actives have a fitted effect of over 70% in size.
On the % scale 0 is the no-effect control and ±100 the full control effect; potency means the concentration at half of the fitted maximal effect.

Chain of Rap guanine nucleotide exchange factor 3 (Homo sapiens) (O95398 whole entry, looked up): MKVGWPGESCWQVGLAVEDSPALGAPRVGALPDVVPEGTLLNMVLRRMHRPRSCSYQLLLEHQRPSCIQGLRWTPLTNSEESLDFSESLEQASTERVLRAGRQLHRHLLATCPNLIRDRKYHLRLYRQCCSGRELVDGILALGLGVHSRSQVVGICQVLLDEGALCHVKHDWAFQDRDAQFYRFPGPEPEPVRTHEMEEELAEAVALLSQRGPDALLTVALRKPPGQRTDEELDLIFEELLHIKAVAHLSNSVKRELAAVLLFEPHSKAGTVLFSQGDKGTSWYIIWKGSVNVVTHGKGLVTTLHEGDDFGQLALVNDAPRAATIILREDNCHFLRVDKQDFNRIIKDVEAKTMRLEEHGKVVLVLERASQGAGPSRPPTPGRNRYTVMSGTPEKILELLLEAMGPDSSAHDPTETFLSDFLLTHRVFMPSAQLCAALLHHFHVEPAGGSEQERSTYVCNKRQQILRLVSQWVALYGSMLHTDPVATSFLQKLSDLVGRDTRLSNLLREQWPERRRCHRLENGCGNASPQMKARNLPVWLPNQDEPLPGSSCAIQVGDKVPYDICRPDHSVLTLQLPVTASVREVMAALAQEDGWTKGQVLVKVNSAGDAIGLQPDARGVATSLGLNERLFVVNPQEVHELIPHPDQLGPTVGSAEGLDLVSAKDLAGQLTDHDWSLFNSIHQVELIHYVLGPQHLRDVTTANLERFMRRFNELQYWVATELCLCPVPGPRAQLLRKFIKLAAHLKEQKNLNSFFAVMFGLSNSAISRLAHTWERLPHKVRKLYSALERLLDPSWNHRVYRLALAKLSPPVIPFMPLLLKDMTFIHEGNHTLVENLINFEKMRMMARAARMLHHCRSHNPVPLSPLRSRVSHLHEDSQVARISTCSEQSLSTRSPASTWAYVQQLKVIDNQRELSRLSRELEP

Max response, inactive:
O=c1c(-c2cccs2)nc2cnc(Oc3ccccc3)nc2n1-c1ccccc1 26.8%, C=O -10.7%, CCCCC[C@H]1CN(C2CCCCC2)C(=O)[C@@H]1CC(=O)NCc1ccc(OC)cc1 -76.4%, CC(=O)N1CCC2(CCCN(c3ncccn3)C2)CC1 -18.4%, C=C1C(=CC=C2CCC[C@@]3(C)[C@@H]2CC[C@H]3[C@H](C)CCCC(C)C)C[C@@H](O)C[C@@H]1O -125%, O=S1(=O)CCOC[C@H](Cc2ccccc2)N1Cc1ccccc1Br 21.5%, COc1ccccc1-c1nc(NCc2cccs2)c2ccccc2n1 -19.8%, COc1ccc2[nH]cc(CCNc3cc(-c4ccccc4CN(C)C)ncn3)c2c1 -42%, CC(C(=O)O)c1ccc(C2CCCCC2)c2ccccc12 (stereo not drawn) 5.84%, O=c1c(-c2ccc(F)c(F)c2)nc2cncnc2n1-c1ccccc1 -25.2%, O=C(c1cc(C(F)(F)F)cc(C(F)(F)F)c1)N1CCC2(CCCN(c3ccccn3)C2)CC1 -45%, O=C(c1ccco1)N1CCC[C@@]2(CCN(c3ccccc3)C2)C1 -31.3%, COc1cc(=O)n2c(c1C(=O)N(C)Cc1nonc1C)CCN(C(=O)c1ccc(C)cc1C)CC2 -17.4%, O=C(Nc1ccc(O)cc1)c1ccccc1O 7.12%, Cc1nc2cc(NC(=O)[C@@H]3C[C@@H](Sc4ccccn4)CN3Cc3ccccc3C)ccc2s1 16.2%, O=C(CN1Cc2ccccc2OC(c2ccccc2)C1)N1CCCCC1c1cccnc1 (stereo not drawn) 3.86%, C[C@@H]1CN(Cc2ccc3c(c2)CN(Cc2ccc(Oc4ncccn4)cc2)CCO3)C[C@H](C)O1 -1.6%, O=C(O)C1CCN(c2ncnc3ccc(-c4ccccc4C(F)(F)F)cc23)CC1 -7.12%, COc1ccccc1CNc1cc(-c2ccccc2CN(C)C)ncn1 -35.4%, CN1CC[C@H](c2c(O)cc(O)c3c(=O)cc(-c4ccccc4Cl)oc23)[C@H](O)C1 -89%, CC1CC2C3CCC4=CC(=O)C=C[C@]4(C)[C@@]3(F)[C@@H](O)C[C@]2(C)[C@@]1(O)C(=O)CO (stereo partly drawn) 3.48%, CC(C)[C@H](CO)Nc1nc(Nc2cc(N)cc(Cl)c2)c2ncn(C(C)C)c2n1 16.3%, Cc1cccc(CN2Cc3cccc4c3[C@H](C=CC4)CC2=S)c1 29.3%, CCCCCCCC/C=C\CCCCCCCC(=O)OC[C@H](CO)OC(C)=O -42.9%, COC1[C@H](OC(N)=O)C(O)[C@H](Oc2ccc3c(O)c(NC(=O)c4ccc(O)c(CC=C(C)C)c4)c(=O)oc3c2C)OC1(C)C (stereo partly drawn) 12.3%, CC(=O)Nc1ccc(SC[C@H](Cc2ccccc2)N2CC[C@@H](C)CCC2=O)cc1 -7.47%, Nc1ncnc2c1c(I)cn2[C@@H]1C[C@H](N)[C@@H](O)[C@H]1O -1.21%, C=C1CC[C@H](O)CC1=C/C=C1\CCC[C@]2(C)[C@@H]([C@H](C)/C=C/[C@H](C)C(C)C)CC[C@@H]12 -127%, CN(Cc1ccco1)c1ncncc1-c1ccoc1 15.3%, C#CCCCCCCCCCCCCCCCC(=O)O -16.8% and -0.644%, COc1ccc(C(=O)N2CCC3(CC2)CCN(c2ccccn2)CC3)cc1 -52.8%, CC(C)NC(=O)N1CCCC2(CCN(C(=O)c3cccn3C)CC2)C1 -48.1%, Nc1nc(/C(=C/CC(=O)O)C(=O)N[C@@H]2C(=O)N3C(C(=O)O)=CCS[C@H]23)cs1 13.2%, O=S1(=O)CCO[C@H]2Cc3ccccc3[C@H]2N1Cc1ccccc1 7.53%, Cc1ccc(C(=O)Nc2cccc(-c3nc(CNC(=O)c4ccccc4-n4cccn4)c(C)o3)c2)s1 -3.18%, O=C(O)C(O)[C@@](O)(Cc1ccc(O)cc1)C(=O)O (stereo partly drawn) 6.44%, Cn1cc(-c2nc3cncnc3n(-c3ccccc3)c2=O)c2ccccc21 -219%, O=C1OC(C(O)CO)C(O)=C1O (stereo not drawn) 21.1%, O=c1c(-c2ccc(F)cc2)nc2cnc(N3CCOCC3)nc2n1-c1ccccc1 -86.9%, CN(C)c1ccc(/C=c2\[nH]c(=O)/c(=C/c3ccc(N(C)C)cc3)[nH]c2=O)cc1 8.62%, CC(=O)OC[C@H]1O[C@@H](O[C@H]2[C@H](O)[C@@H](OC(=O)c3ccccc3C(=O)O)[C@H](O)O[C@@H]2COC(C)=O)[C@H](O)[C@@H](OC(=O)c2ccccc2C(=O)O)[C@@H]1O -29.6%, O=C(O)/C(=C/c1c(C(=O)O)[nH]c2cc(Cl)cc(Cl)c12)c1ccccc1 -0.525%, O=C(c1ccncc1)N1CCC2(CCN(Cc3cc(C(F)(F)F)cc(C(F)(F)F)c3)CC2)CC1 -125%, COc1ccccc1CNc1ncncc1-c1cccc(NS(C)(=O)=O)c1 -3.54%, CC(C)(C)NCC(O)COc1cccc2[nH]c(=O)[nH]c12 (stereo not drawn) -8.93% and -6.11%, CC(=O)Oc1c2c(c3c(c1CC=C(C)C)O[C@@]14C(=CC5CC1C(C)(C)OC4(C/C=C(\C)C(=O)O)C5=O)C3=O)OC(C)(CCC=C(C)C)C=C2 (stereo partly drawn) -112%, Cc1noc(C)c1-c1nccc(N2CCOCC2)n1 5.18%, Cc1nc2cnc(Oc3cccc(Cl)c3)nc2n(C2CC2)c1=O -12.8%, O=C1NC(CC(=O)N2CCC(n3c(C4CCC4)nc4cccnc43)CC2)c2ccccc21 (stereo not drawn) 2.72%, Cc1noc(C)c1-c1nc(Nc2ccccc2)c2ccccc2n1 -34.4%, CCC1CN(CCNC(=O)c2cccc(C)n2)Cc2cc(OC)ccc2O1 (stereo not drawn) 8.26%, O=c1cnc2cnc(Nc3ccccc3)nc2n1Cc1ccc(F)cc1 -19.3%, NC(=O)C(=O)N/N=C/c1ccc([N+](=O)[O-])o1 -37.2%, O=C(C[n+]1cc(Br)cc2ccccc21)c1ccc(F)cc1 6.56%, COc1ccc(C2CC(=O)c3c(O)cc(OC4OC(COC5OC(C)C(O)C(O)C5O)C(O)C(O)C4O)cc3O2)cc1O (stereo not drawn) -7.79%, COc1ccc(CNc2ncnc3ccc(-c4cccnc4)cc23)c(OC)c1 -62.5%, O=C(c1csnn1)N1CCC2(CC1)CN(c1ncccn1)C2 26.8%

Potency, active:
Nc1ccc2c3c(cccc13)C(=O)NC2=O 7.08 µM
